Screening data from PubChem BioAssay.
Hits are enriched below; roughly 1.7% of the tested compounds scored in any of these assays.
p53ts 32C kill – p53ts cell cytotoxicity, permissive temperature | H1299-p53A138V at 32C, ATP luminescence viability, 24 h | Potency, µM (top dose mostly 46.1 µM), most hits filed as cytotoxic | 130,000 tested, 0.93% active | AID 924; further: nearly all actives have a fitted effect of over 55% in size
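H1299-p53 A138V cells (temperature-sensitive p53) exposed 24 h to up to 46 uM compound at 32C, where p53 is wild-type in conformation. Viability read as ATP luminescence and normalised to DMSO and 100 uM tamoxifen. AC50 fitted with the Hill equation.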
p53ts 39C tox – kills p53ts cells at the nonpermissive temperature. H1299-p53A138V viability at 39C, ATP luminescence, 24 h. Potency, µM (doses to about 46.1 µM), hits mostly cytotoxic. 130,000 tested, 1.5% active. AID 902; further: nearly all actives have a fitted effect of over 55% in size
IkB signaling – IkB pathway inhibition in ABC-DLBCL cells | ABC-DLBCL IkBa-CBG/CBR dual luciferase ratio, 4 h; response scale: scaled: untreated 0%, proteasome inhibitor 100% | Potency, µM (top dose mostly 57.1 µM) | 110,000 tested, 0.04% active | AID 445; active means well fitted curve in the direction sought with a large enough effect in the signal ratio, not every such curve was filed as active; inconclusive means small, poorly fitted or top-dose-only effect, or a change in a side signal; the % refers to the signal ratio;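 further: the direction sought is a rising ratio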
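In this assay, an IκBα–CBG68 fusion accumulates when IKK-driven degradation is blocked; native CBR normalizes for cell number. OCI-Ly3 cells were treated 4 h with compound and doxycycline, then green and red light read after Chroma-Glo addition.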
Peg3 imprint – genomic imprint erasure induction; mouse ES Peg3-LacZ reporter, beta-gal luminescence, 40 h; Potency, µM (top dose mostly 60.7 µM), most hits filed as activators; 110,000 tested, 0.02% active; AID 1948
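Imprint erasure is scored as LacZ activity from the silenced maternal Peg3 allele in feeder-free female ES cells cultured 40 h with LIF. Luminescence is normalized to in-plate negative controls and fitted to the Hill equation.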
Numbers stand for hits; 0 = inactive; ? = inconclusive; - = no result given; ! = repeats disagree; [ ] = dose if it differs, or a comment. Unless noted, the call rests on the fitted dose curve; in most records, active means well fitted curve in the direction sought with a large enough effect; inconclusive means small, poorly fitted or top-dose-only effect, or another doubt; inactive means no such curve, though single readings can be large; an effect the other way counts as inactive or inconclusive.

SMILES	p53ts 32C kill	p53ts 39C tox	IkB signaling	Peg3 imprint
COc1ccc(-c2n[nH]c(C)c2-c2ccc(Cl)cc2)c(O)c1OC	13µM	?	?	0
Cc1ccc(C(=O)Nc2nc3ccc(S(C)(=O)=O)cc3s2)o1	11µM	13µM	-	-
Cc1ccc(OCC(O)Cn2c(=N)n(CCN3CCCCC3)c3ccccc32)cc1 (stereo unspecified)	0	13µM	?	0
COC(=O)CNC(=O)[C@@]1(C)C=C[C@@H](Cc2ccccc2)N1C(C)=O	0	0	-	0
Cc1cc(NCCCn2ccnc2)n2ncc(-c3ccccc3)c2n1	3.2µM	4µM	0	0
CC(=NCc1ccco1)c1c(C)[nH]n(-c2nc3ccccc3s2)c1=O	?	7.9µM	?	0
CCCCCCCCCCCC1=C(O)C(=O)C=C(O)C1=O	13µM	13µM	0	0
COc1ccc(CC(=O)N2CCN(c3ccccn3)CC2)cc1	0	0	0	0
COc1ccc(C(=O)CC2(O)C(=O)N(Cc3ccccc3)c3ccc(Br)cc32)cc1 (stereo unspecified)	0	13µM	?	0[10.9 µM]
CC(C)C(=O)Nc1ccccc1OCc1cc(=O)n2ccccc2n1	0	0	0	0[10.9 µM]
CC(=O)c1ccc(S(=O)(=O)Nc2cccc(-c3ccc(N4CCCC4)nn3)c2)cc1	0	?	?	0[10.9 µM]
O[C@@H](c1cc(-c2ccc(Cl)cc2)nc2ccccc12)C1CCCCN1 (stereo partly specified)	-	-	-	0[10.9 µM]
Cc1nc2c(ccc3nc(NC(=O)c4ccc5c(c4)OCCO5)sc32)s1	4µM	3.2µM	?	0
COc1c(O)cc2oc3cc(O)c(CC=C(C)C)c(O)c3c(=O)c2c1CC=C(C)C	10µM!	32µM	0[11.4 µM]	0
COc1ccc(-c2cc(C(=O)NCc3ccc(F)cc3)c3c(-c4ccc(F)cc4)[nH]nc3n2)cc1OC	?	13µM	?	0[10.9 µM]
COc1ccc(C(=O)NC(=O)Nc2cc(C)ccn2)cc1	1.3µM	1.3µM	0	0
O=C(c1cc2ccccc2o1)c1cccs1	0	0	0	0
COc1ccc(C(=O)Nc2ccccn2)cc1	0	0	-	-
Cc1ccc(NC(=O)c2ccccc2)s1	4µM	7.9µM	0	0
O=c1cc(-c2ccccc2)oc2cc(O[C@H]3O[C@H](CO)[C@@H](O)[C@H](O)[C@@H]3O)c(O)c(O)c12	-	-	0[11.4 µM]	-
Cc1cccc(N2CCN(c3ncnc4c3cnn4-c3ccc(Cl)cc3)CC2C)c1 (stereo unspecified)	?	16µM	?	0[10.9 µM]
O=C(O)[C@H]([C@H]1NCCS1)N1Cc2ccccc2C1	0[9.22 µM]	0[9.22 µM]	0[11.4 µM]	-
COC(=O)c1ccccc1NC(=O)c1nc(S(=O)(=O)Cc2ccccc2F)ncc1Cl	0	0	0	0[10.9 µM]
O=C1N[C@@H](Cc2ccccc2)C(=O)N2CCCC12 (stereo partly specified)	-	-	-	0
CCOc1ccc(CCNC(=O)c2cc3c(s2)-c2ccccc2OC3)cc1OCC	0	0	0	0[10.9 µM]
SMILES	p53ts 32C kill	p53ts 39C tox	IkB signaling	Peg3 imprint
CC(C)(C)CC(C)(C)c1ccc(O)c(Cc2ccc(Cl)cc2Cl)c1	?	25µM	-	0
CC(C)c1ccc(-c2noc(SCC(=O)N3CCCCC3)n2)cc1	13µM	16µM	?	0[10.9 µM]
COc1ccc(-n2nc(C(=O)NCC(=O)N3CCN(c4ccccn4)CC3)c3ccccc3c2=O)cc1	13µM	13µM	0	0
Cc1ccc(-n2c(SCc3cccc(F)c3)nc3[nH]ncc3c2=O)cc1C	0	0	0	0[10.9 µM]
c1ccc2c(c1)Cn1nnnc1-2	0	0	0	0
CN(C)c1ccc(NC(=S)c2ccccn2)cc1	1.6µM	2.5µM	?	0
CCOc1ccc(CNC(=O)CSc2nnc(C)c3c(C)n(-c4ccccc4)nc23)cc1	0	25µM	0	0[10.9 µM]
C=CCNc1nc(-c2cc3ccccc3o2)cs1	14µM	?	-	-
O=C(NCC12CC3CC(CC(C3)C1)C2)c1cc2nc(-c3ccc(F)cc3)cc(C(F)(F)F)n2n1	0	0	?	0[10.9 µM]
CCOC(=O)c1cnc2c(-c3ccccc3)c(C)nn2c1N	0	0	0	0
CCOc1ccc(NC(=O)c2ncn(-c3ccccc3)n2)cc1	0	0	?	0[10.9 µM]
COc1ccccc1NC(=O)C1=C(C)Nc2nc(SCc3ccccc3F)nn2C1c1cccnc1 (stereo unspecified)	0	0	0	0[10.9 µM]
Cc1cc(N)n2ncc(-c3ccccc3)c2n1	?	10µM	?	0
Cc1nn(Cc2ccc(Cl)cc2)c(C)c1NC(=O)c1cc(-c2ccc3c(c2)OCO3)on1	?	?	0	0
CCN1C(C)=C(C(=O)OC)C(c2ccccc2)N2C(=O)[C@](O)(C(=O)OC)CC(C(C)=O)=C12 (stereo partly specified)	0[9.22 µM]	0[9.22 µM]	-	-
COc1ccc2c(c1)[N+](=O)C(/C(C)=N/NC(N)=S)=C(C)[N+]2=O	-	-	-	0[10.9 µM]
COc1cc(/C=C\C(=O)N2CCC=CC2=O)cc(OC)c1OC	6.3µM	6.3µM	?	0
CC(C)NC(=O)C(c1ccccc1)N1Cc2ccccc2C1=O (stereo unspecified)	0	-	-	-
c1nnc(NC2=NCCCCC2)s1	0	0	0	0
CC(C)(C)OC(=O)[C@H](C1N[C@@H](C(=O)O)C(C)(C)S1)N1C(=O)c2ccccc2C1=O (stereo partly specified)	-	-	-	0[10.9 µM]
O=C1C(SCCO)=C(SCCO)C(=O)c2ccccc21	0.63µM	0.79µM	?	0
CN(C)S(=O)(=O)c1ccc(NC(=O)c2ccccn2)cc1	13µM	10µM	0	0
C[N+](C)(C)CCC(=O)c1cccc2ccccc12	13µM	16µM	?	0
CC(C)(C)NS(=O)(=O)c1ccc2nc(NC(=O)c3cccnc3)sc2c1	0	0	?	0[10.9 µM]
CCOc1ccccc1NC(=O)c1ccc2c(Cl)c3c(nc2c1)CCCC3	0	0	?	?
SMILES	p53ts 32C kill	p53ts 39C tox	IkB signaling	Peg3 imprint
CCn1cnc2cc(NCc3nc4ccccc4n3C)ccc21	16µM	?	0	0
N#CC(C#N)=CNCCN1CCN(C=C(C#N)C#N)CC1	0[9.22 µM]	0[9.22 µM]	0[11.4 µM]	0[10.9 µM]
CCc1ccccc1OC[C@@H](O)CN[C@H]1CCCc2ccccc21	32µM	20µM	?	0
COc1ccc(OCCn2c(=N)n(CCO)c3ccccc32)cc1	0	0	0	0
Fc1ccccc1Cc1cn2cc(-c3ccc(Cl)cc3)nc2s1	?	10µM	?	0[10.9 µM]
O=C(Nc1cccc(F)c1)N1CC[C@@]2(CCCN(C(=O)c3ccco3)C2)C1	0	0	0[11.4 µM]	-
O=C(Cn1ncc2c3ccccc3n(Cc3ccccc3)c2c1=O)NCCc1ccc(Cl)cc1	0	13µM	0	0[10.9 µM]
O=C(CC1(O)C(=O)N(CCc2ccccc2)c2ccc(Br)cc21)c1ccccc1 (stereo unspecified)	0	?	?	0[10.9 µM]
Cc1ccn2c(Nc3ccccc3C)c(-c3ccc(N4CCOCC4)cc3)nc2c1	0	0	0	0[10.9 µM]
COc1ccc(CCN2CCC(CNC(=O)c3cnn(-c4cccc(Cl)c4)c3C3CCN(C(=O)OC(C)(C)C)CC3)CC2)cc1	?	?	?	0[10.9 µM]
COc1ccc(NC(=O)Nc2nnc(N3CCCCCC3)s2)c(OC)c1	0	0	0	0[10.9 µM]
